The list is not random: actives were taken first. Their share in the collection is about 3.3%.
RE007 growth inh: less growth of the S. pombe RE007 Vpr strain; S. pombe RE007 Vpr strain, BacTiter-Glo ATP luminescence, 24 h; Potency, µM (highest dose often 92.2 µM), hits mostly inhibitors; 0.21% of 360,000 active; AID 651644; active means well fitted falling curve with a large enough effect; inconclusive means small, poorly fitted or top-dose-only effect; inactive means no such curve, though single readings can be large or run the other way; further: nearly all actives have a fitted effect of over 50% in size
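Fission yeast strain RE007, carrying one chromosomally integrated HIV-1 vpr copy, was seeded at OD 0.01 in PMG+AL medium with 23 nL pinned compound. After 24 h at 30 °C and 99% humidity, viability was read by BacTiter-Glo luminescence.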
Giardia FBPA inh: Giardia lamblia aldolase inhibition; A8B2U2; purified Giardia FBPA; Potency, µM (series often up to 59.6 µM), most hits filed as inhibitors; 0.71% of 290,000 active; AID 2451; further: nearly all actives have a fitted effect of over 55% in size
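Giardia FBPA (40 nM reagent) was preincubated 10 min at RT with compound (up to 57.5 uM final), then substrate plus GAPDH/TPI/NAD/arsenate coupling system with diaphorase/resazurin was added; resorufin fluorescence (525/598 nm) was read after 20 min.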
Sm TGR block: inhibitors of Schistosoma mansoni thioredoxin glutathione reductase; purified TGR, DTNB reduction, TNB absorbance 405 nm; Q962Y6; Potency, µM (top dose mostly 114 µM), actives largely listed as inhibitors; 3% of 360,000 active; AID 485364; further: nearly all actives have a fitted effect of over 60% in size
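TGR 20 nM + NADPH 100 uM (dispensed conc.), cpd preinc 15 min RT; start with NADPH (500 uM addition) then DTNB (15 mM addition). Kinetic TNB absorbance, 405 nm filter. Four-parameter Hill fit across titration.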
Tb PYK inh: T. brucei pyruvate kinase inhibition | Q57TT1 | TbPYK enzyme, Kinase-Glo Plus ATP luminescence, 45 min | Potency, µM (titrated, usually from 76.8 µM), hits mostly inhibitors | 0.12% of 410,000 active; further: nearly all actives have a fitted effect of over 50% in size
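Readout: single end-point luminescence (Kinase-Glo Plus, 10 min). Reaction conditions were TbPYK/substrate plus 130 uM ADP, 45 min at RT, pH 7.2 TEA buffer. No-enzyme wells served as controls, and data were normalized before concentration-response fitting.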
LmPK inh: blocks Leishmania mexicana pyruvate kinase activity; Q27686; purified LmPK, Kinase-Glo ATP luminescence, 1 h; Potency, µM (top dose mostly 57.5 µM), actives largely listed as inhibitors; 0.37% of 290,000 active; AID 1721
Target sequence (Q27686 whole entry, looked up): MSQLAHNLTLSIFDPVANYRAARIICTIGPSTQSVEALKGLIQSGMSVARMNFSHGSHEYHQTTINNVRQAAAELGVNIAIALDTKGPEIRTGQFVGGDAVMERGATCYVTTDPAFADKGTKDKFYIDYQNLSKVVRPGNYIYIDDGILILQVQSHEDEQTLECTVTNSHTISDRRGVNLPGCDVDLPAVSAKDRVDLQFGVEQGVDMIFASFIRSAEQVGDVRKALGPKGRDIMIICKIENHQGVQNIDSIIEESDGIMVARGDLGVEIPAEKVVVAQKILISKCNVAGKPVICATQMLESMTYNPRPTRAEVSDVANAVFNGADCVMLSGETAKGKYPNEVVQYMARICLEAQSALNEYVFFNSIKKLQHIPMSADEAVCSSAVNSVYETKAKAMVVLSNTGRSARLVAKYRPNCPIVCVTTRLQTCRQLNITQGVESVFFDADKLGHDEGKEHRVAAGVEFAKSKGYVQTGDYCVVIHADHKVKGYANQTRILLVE
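ATP generated from ADP (0.1 mM) and PEP (0.5 mM) by 0.1 nM LmPK over 1 h at room temperature (pH 7.2 imidazole buffer) was detected by coupled luciferase luminescence. Values were normalized to uninhibited and no-enzyme wells.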
Numbers stand for hits; n = inactive; u = inconclusive; x = no result shown; ! = not confirmed by another sample; [ ] = dose if it differs, or a comment. Unless noted, the call rests on the fitted dose curve; in most records, active means well fitted curve in the direction sought with a large enough effect; inconclusive means small, poorly fitted or top-dose-only effect, or another doubt; inactive means no such curve, though single readings can be large; an effect the other way counts as inactive or inconclusive.

SMILES | RE007 growth inh | Giardia FBPA inh | Sm TGR block | Tb PYK inh | LmPK inh
CC(=O)OCC1(C)CN(c2ccccc2)NC1=O (stereo unspecified) | n | u | 7.9µM | n | n
c1ccc(C2[C@H]3CN(CC4CCCCC4)[C@H](c4ccccc4)C34CC2(c2cccnc2)C4)cc1 (stereo partly specified) | n | n | 45µM | n | n
Cc1sc2nc(CN3CCCC3)nc(Cl)c2c1C | n | n | 7.1µM | n | n
Cc1cc(C(=O)Nc2ccc(N3CCOCC3)c(Cl)c2)c(C)o1 | n | n | n | n | n
COc1ccc(-c2nc(CSCC(=O)NC3CCCC3)c(C)o2)cc1OC | n | n | u | n | n
CC(=O)Oc1ccc(N2C(=O)C3C4C=CC(CO)(O4)C3C2=O)cc1 (stereo unspecified) | 7.9µM | n | 0.89µM | u | n
COc1ccc(NC(=S)NC(NC(=O)CF)C(Cl)(Cl)Cl)cc1[N+](=O)[O-] (stereo unspecified) | n | n | 35µM | n | n
COc1ccc(/C(O)=C2\C(=O)C(=O)N(Cc3ccco3)C2c2cc(OC)ccc2OC)cc1 (stereo unspecified) | n | n | n | n | n
CC(Sc1cccc[n+]1[O-])C(=O)Nc1cccc([N+](=O)[O-])c1 (stereo unspecified) | n | n | n | n | n
COC(=O)NC(NC(=S)Nc1ccc([N+](=O)[O-])cc1)C(Cl)(Cl)Cl (stereo unspecified) | n | n | 20µM | n | n
Cc1ccc(C(=O)N/N=C/c2ccc(-c3ccccc3[N+](=O)[O-])o2)cn1 | n | u | u | n | n
C(C#CCCCCCCCCC[n+]1ccccc1)#CCCCCCCCCC[n+]1ccccc1 | 7.9µM | n | 40µM | n | n
Cc1ccc(O)c(NC(=O)CCS(=O)(=O)c2nc(-c3cccs3)cc(C(F)(F)F)n2)c1 | x | x | 18µM | n | x
CCN(CC)Cc1oc(-c2ccccc2)cc1C(=O)O | n | n | 50µM | n | n
Clc1ccc(C2=Nn3c(nnc3-c3cccs3)SC2)cc1 | n | n | 79µM | n | n
S=c1[nH]nc(-c2ccc(Br)cc2)n1Cc1ccco1 | n | n | n | 5.62µM | 22.4µM
O/C(=C\c1nc2ccccc2nc1/C=C(\O)c1ccccc1)c1ccccc1 | n | 3.2µM | n | n | u
COc1ccc(Oc2c(C)oc3cc(OC(=O)N(C)C)ccc3c2=O)cc1 | n | n | 22µM | n | n
CCOC(=O)N1CCN(C(=O)c2ccc(CS(=O)(=O)c3c(Cl)cccc3Cl)o2)CC1 | n | n | 45µM | n | n
COc1cccc(C(=O)CN2CCN(S(=O)(=O)c3ccc(Cl)cc3)CC2)c1 | x | x | 22µM | n | x
COc1ccc2oc(C(=O)N3CCN(C(=O)c4ccco4)CC3)c(C)c2c1 | n | x | 50µM | n | x
O=C1CN(CC(=O)N2CCCCC2)c2ccccc2O1 | u | n | 11µM | n | n
Cc1cccc(N2CCN(C(=O)c3ccc4c(c3)N(Cc3ccccc3F)C(=O)c3ccccc3S4=O)CC2C)c1 (stereo unspecified) | x | x | n | n | x
COc1ccc(C(C)=O)cc1CSc1nnnn1-c1ccc(O)cc1 | n | n | 7.1µM | n | n
Nc1ccc(Cc2ccc(N)c(O)c2)cc1O | n | u | 40µM | n | n
SMILES | RE007 growth inh | Giardia FBPA inh | Sm TGR block | Tb PYK inh | LmPK inh
CCCC(=O)N(C1CC(C)C(C#N)(C#N)C1(C#N)C#N)N(C)C (stereo unspecified) | n | n | 2µM | n | n
Cc1ccc(CNc2ncccc2-c2nc(-c3ccc(Cl)cc3)no2)cc1 | x | x | n | n | x
CN(C)CCCOC(=O)Cc1ccc(Cl)cc1 | n | n | n | n | n
COc1ccc(NS(=O)(=O)c2cccc(C(=O)OCC(=O)c3c(N)n(C)c(=O)n(C)c3=O)c2)cc1 | n | x | x | n | x
CCc1nnc(N/N=C/c2ccc(-c3ccc([N+](=O)[O-])cc3)o2)n1N | u | 4.46µM | n | n | n
O=c1c(Cl)c(Cl)cnn1Cc1nnc(-c2ccc(Cl)cc2)o1 | n | n | 4.5µM | n | n[11.5 µM]
Cc1cccc(/C=C/C(=O)c2ccc([N+](=O)[O-])o2)c1 | n | x | 1.6µM | n | x
Nc1nc(Nc2ccc(Cl)cc2)nc2ccccc12 | u | n | n | n | 18µM
COc1ccc(N2C(=O)CC(N3CCOCC3)C2=O)cc1 (stereo unspecified) | u | n | 25µM | n | n
COc1ccc(-c2nc(CSCC(=O)NC3CCCc4ccccc43)c(C)o2)cc1OC (stereo unspecified) | n | n | n | n | n
CO/N=C(\C(=O)N[C@@H]1C(=O)N2C(C(=O)O)=C(COC(N)=O)CS[C@@H]12)c1ccco1 | x | n | x | x | x
CCOc1ccc(N2C(=O)CC(N3CCN(c4ccc(Cl)cc4)CC3)C2=O)cc1 (stereo unspecified) | n | n | 3.2µM | n | n
CN1CCC(c2c[nH]c3ccc(O)cc23)CC1 | n | 2µM! | x | n | x
Cc1cc(C(=O)NC2CCCc3ccccc32)ccc1[N+](=O)[O-] (stereo unspecified) | n | n | n | n | n
COc1ccc(NC(=O)N2c3ccc(OC)cc3C(C)=CC2(C)C)cc1 | n | 11µM | n | n | n
CN1CCN(CC(=O)c2cc(C(C)(C)C)c(O)c(C(C)(C)C)c2)CC1 | n | n | n | n | n
CCOc1ccc(C(C)=O)cc1COC(=O)C(C)N=C1NS(=O)(=O)c2ccccc21 (stereo unspecified) | n | n | 20µM | n | n
COc1ccc(NC(=O)CC(C(=O)O)C(C)c2ccccc2)cc1 (stereo unspecified) | n | n | n | n | n
O=C1CC(c2nc3ccccc3[nH]2)CN1c1cccc(Cl)c1 (stereo unspecified) | x | x | n | n | x
CCc1nn2c(=O)c(S(=O)(=O)Nc3ccc(Cl)cc3)c(C)nc2s1 | n | n | n | n | n
Cc1ccc(NC(=O)CSc2nnc(-c3cnccn3)n2Cc2ccco2)cc1 | n | n | 45µM | n | n
Nc1c2ccccc2nc2c(O)cccc12 | x | n | x | x | x
c1cc(C(c2nnnn2C2CCCC2)N2CCOCC2)ccn1 (stereo unspecified) | n | n | 28µM | n | n
CC(=O)c1ccc(C2C=CC(Oc3ccc(-c4ccccc4)cc3)C(CO)O2)cc1 (stereo unspecified) | x | n[12.9 µM] | x | x | x
Cc1ccc(/C=C/C(=O)OC(C)C(=O)Nc2ccc(Cl)cn2)o1 (stereo unspecified) | n | n | 13µM | u | n
SMILES | RE007 growth inh | Giardia FBPA inh | Sm TGR block | Tb PYK inh | LmPK inh
Nc1c(C(=O)CSc2nnc(-c3ccccc3F)o2)c(=O)[nH]c(=O)n1C1CC1 | n | x | n | n | x
CC(=O)OCC1=C(C(=O)O)N2C(=O)C(NC(=O)c3ccc(COc4c(C)cccc4Cl)o3)C2SC1 (stereo unspecified) | n | n | 20µM | n | n
COC(=O)c1ccc(N2C(=O)CC(N3CCC(O)(c4ccc(Br)cc4)CC3)C2=O)cc1 (stereo unspecified) | 35µM | u | 45µM | n | n
COc1ccc(O)c(/C=N/n2c(-c3ccco3)csc2=Nc2cccnc2)c1 | n | n | n | n | n
CCCSc1nc2c(c(=O)[nH]1)C(c1ccc(O)c(OCC)c1)CC(=O)N2 (stereo unspecified) | x | x | n | n | x
CCCCN1C(=O)c2[nH]nc(-c3ccccc3O)c2C1c1cc(Br)c(O)c(OC)c1 (stereo unspecified) | x | x | 56µM | n | x
COc1ccc(N2C(=O)CC(N3CCN(c4ccccc4OC)CC3)C2=O)cc1 (stereo unspecified) | n | n | u | n | n
CCOC(=O)CNc1ccc2c(c1)OCO2 | n | u | 50µM | n | n

High-throughput results (PubChem BioAssay)
